Screening results deposited in PubChem by The Scripps Research Institute Molecular Screening Center.
This excerpt belongs to a sample that is enriched for hits.
TbREL1 inh – TbREL1 inhibition, primary screen; P86926; TbREL1 RNA ligation, FRET fluorescence; inhibition, % at 9.66 µM; hit rate 0.49% among 89,000;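 active = inhibition above the mean inhibition across all screened compounds plus 3 SD, cut at about 11% in these data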;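 also: 0% = plate median of test wells and 100% = NSC42067 control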
TbREL1 confirm – TbREL1 inhibition, confirmation; inhibition, % at 9.66 µM; shares compounds with TbREL1 inh; TbREL1 RNA ligation, FRET fluorescence; hit rate 37% among 390;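 active = mean inhibition across replicates above a set limit taken from the earlier primary screen, cut at about 11% in these data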;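 also: 0% = REL1 with substrate and DMSO and 100% = REL1 plus control inhibitor NSC42067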
* hit, by the source's call.

How did O=C(CSc1nnc(-c2ccccn2)n1-c1ccccc1)c1ccc2c(c1)OCO2 do in these assays?
TbREL1 inh: 5

How did COC(=O)c1cc(NC(=O)C(C)c2ccc(CC(C)C)cc2)ccc1O (stereo not drawn) do in these assays?
TbREL1 inh: 1

What do the screens show for `C#CCOCCOCCOCCNc1nc(N2CCN(C(=O)[C@H](CCC(=O)O)n3cc(C(N)Cc4ccc(O)cc4)nn3)CC2)nc(N2CCN(C(=O)[C@H](CCC(=O)O)n3cc(C(N)Cc4ccc(O)cc4)nn3)CC2)n1` (stereo partly drawn)?
TbREL1 inh: 3

Results for COc1ccc(C(=O)NCCS(=O)(=O)NCCc2ccccc2)cc1 ?
TbREL1 inh: 2

What do the screens show for `COC(=O)C1=C(C)N(C)C(=NCC2CC2)NC1c1ccccc1C(F)(F)F` (stereo not drawn)?
TbREL1 inh: -2

Results for O=c1c2cc3ccccc3nc2ncn1CCc1ccc(Cl)cc1 ?
TbREL1 inh: 2

What do the screens show for `C#CCOCCOCCOCCNc1nc(N2CCN(C(=O)[C@H](Cc3ccc(O)cc3)n3cc([C@@H](N)CC(C)C)nn3)CC2)nc(N2CCN(C(=O)[C@H](Cc3cc4ccccc4[nH]3)n3cc([C@@H](N)CC(C)C)nn3)CC2)n1`?
TbREL1 inh: 3

Results for O=C(CCc1c[nH]c2ccccc12)Nc1ccc(Oc2cccnc2)cc1 ?
TbREL1 inh: -5

How did CN(C(=O)c1ccccc1C(=O)OCC(=O)NCc1cccs1)C1CCCCC1 do in these assays?
TbREL1 inh: -2

What do the screens show for `O=Nc1ccc(O)c2ncccc12`?
TbREL1 inh: 10

How did CCN=c1scc(C)n1/N=C/c1ccc(O)c(O)c1O do in these assays?
TbREL1 inh: 13*; TbREL1 confirm: 24*

Results for COc1ccc(C(=O)NN)cc1COc1ccc(Br)cc1 ?
TbREL1 inh: 6

How did CCOc1ccccc1-c1nc(C(N)=O)c2[nH]c(=O)n(-c3ccc(F)cc3)c2n1 do in these assays?
TbREL1 inh: 0

How did O=C(c1ccc(-c2ccccc2Cl)o1)N1CCCCCCC1 do in these assays?
TbREL1 inh: 13*; TbREL1 confirm: 4

How did C#CCOCCOCCOCCNc1nc(N2CCN(C(=O)CCCCCCCCCCNC(=O)[C@H](CCCCN)n3cc(CCO)nn3)CC2)nc(N2CCN(C(=O)CCCCCCCCCCNC(=O)[C@H](CCCCN)n3cc(CCCC(=O)O)nn3)CC2)n1 do in these assays?
TbREL1 inh: 12*

What do the screens show for `Cc1ccccc1NC(=O)c1ccccn1`?
TbREL1 inh: 1

What do the screens show for `C=CCc1ccc(OCCCNCc2ccccc2)c(OC)c1`?
TbREL1 inh: 12*; TbREL1 confirm: 10

How did COc1ccc(CN2C(=O)COc3ccccc3C2c2nnnn2C2CCCCC2)cc1 (stereo not drawn) do in these assays?
TbREL1 inh: -1

Results for CN(C(=O)COC(=O)c1cccs1)c1c(N)n(Cc2ccccc2)c(=O)[nH]c1=O ?
TbREL1 inh: -1

How did O=C1C(=O)c2cccnc2-c2ncccc21 do in these assays?
TbREL1 inh: 43*; TbREL1 confirm: 68*

How did C=CCNC(=O)NCC1CCN(Cc2ccc(OC)cc2)CC1 do in these assays?
TbREL1 inh: 6

How did CCCCn1cnc2c(oc3ccccc32)c1=O do in these assays?
TbREL1 inh: 3

What do the screens show for `C=CCNc1nc(NCc2cccc(OC)c2)c2sc(-c3ccccc3)cc2n1`?
TbREL1 inh: 2

What do the screens show for `Cc1cc(N2CCNC[C@@H]2C)ccc1N1C[C@@H](C)O[C@@H](C)C1`?
TbREL1 inh: 2

How did CCOc1ccc(C(=O)O)cc1OC do in these assays?
TbREL1 inh: -1

How did NC(=NC(=O)/C=C/c1ccccc1Br)N(CC#Cc1ccccc1)CC#Cc1ccccc1 do in these assays?
TbREL1 inh: 1

How did COc1cc(NC(=O)C2CCCN(S(=O)(=O)c3ccccc3[N+](=O)[O-])C2)cc(OC)c1 (stereo not drawn) do in these assays?
TbREL1 inh: -1

How did O=C(O)CCN1C(=O)/C(=C/c2cccc(OCc3ccc(F)cc3)c2)SC1=S do in these assays?
TbREL1 inh: -3

What do the screens show for `Oc1ccc(CNc2ccc(C(F)(F)F)cc2F)c2cccnc12`?
TbREL1 inh: 13*; TbREL1 confirm: -3

What do the screens show for `COc1ccc(-c2cc(-c3nnc(SCC(=O)Nc4ccc(-c5nc6ccc(C)cc6s5)cc4)n3N)[nH]n2)cc1`?
TbREL1 inh: 7

How did Cc1ccc2nsnc2c1NC(=O)CCl do in these assays?
TbREL1 inh: 11*; TbREL1 confirm: 4

Results for C[C@H]1[C@H](N(C)C)CC[C@@]23CCCN2C(=O)CCC[C@@H]13 ?
TbREL1 inh: 0

Results for O=c1c(-c2ccc(O)cc2)coc2cc(OC3OC(CO)C(O)C(O)C3O)cc(O)c12 (stereo not drawn) ?
TbREL1 inh: 0

What do the screens show for `Cc1cc(C)n(CCC(=O)N/N=C/c2ccc(O)cc2O)n1`?
TbREL1 inh: 12*; TbREL1 confirm: 5

How did Cc1cc(C)cc(NC(=O)N2CCN(Cc3nc4ccccc4c(=O)[nH]3)CC2)c1 do in these assays?
TbREL1 inh: 0

Results for CCOc1ccc(CCNC(=O)Cc2ccccc2)cc1OCC ?
TbREL1 inh: -3

Results for COc1ccc(CNC(=O)O[C@H]2CC[C@@]34CCCN3C(=O)CCC[C@H]4[C@H]2C)cc1 ?
TbREL1 inh: 3
